# According to ChEMBL document CHEMBL3988442, “University of Dundee, Small-Polar-MMV Screening Library” (2021):
# Where “and” joins values, the source holds several entries; their conditions need not be identical. Identical values can stand only once. Screen size: about 38,000 compounds; about 1,200 (3.2%) showed an effect of 50% or more. The median lay at about -58%. The entries come from a sample that favours strong results as a whole.
# Test system: Plasmodium falciparum
# Assay: Calibr Malaria Delayed Death Assay SOP
# Assay type: functional, organism-based
# Set-up: scale not given: in the data most compounds retested in dose-response had high values
# Details: concentration 4.99e-06 (unit not given; other assays of the set use mol/L)
smiles,measurement,setting,value
CCCn1cc(-c2cc(C(=O)N(C)C)c3ccc(C)cc3n2)cn1,Percent Effect,4.99 µM,-45.66% and -43.3%
CCn1nccc1C(=O)NC(Cn1cccn1)C(C)(C)C (stereo not given),Percent Effect,,-34.87%
CN(Cc1noc2c1CCCC2)C(=O)Nc1cncc(F)c1,Percent Effect,,-40.24%
CCOc1ccnc(N2CCCN(c3nc(C4CC4)ns3)CC2)n1,Percent Effect,,50.17%
Cc1cc(CN2CCO[C@H]3[C@H](OCc4csc(C)n4)CC[C@@H]32)no1.O=C(O)C(F)(F)F.O=C(O)C(F)(F)F,Percent Effect,,-78.11%
c1ccc(-c2cnc(CN3CCn4c(nnc4C4CC4)C3)o2)cc1,Percent Effect,,-11.2%
NCC1Cc2cc(-c3nccc(N4CCC(O)CC4)n3)cc(Cl)c2O1 (stereo not given),Percent Effect,,79.64%
O=C(CCN1CCc2[nH]nc(C(F)(F)F)c2C1)Nc1ccccc1,Percent Effect,,-17.85%
N#CCCN(CCN1CCOCC1)Cc1ccc(F)c(Br)c1,Percent Effect,,50.69%
CCn1ncc2c1C(COC)N(C(=O)c1ccsc1)CC2.O=C(O)C(F)(F)F (stereo not given),Percent Effect,,-121.1%
Cc1cnn(CC2CCCN2C(=O)c2n[nH]c3ccccc23)c1 (stereo not given),Percent Effect,,-56.22%
Cc1ccc(CN(CCCO)Cc2nc3ccccc3[nH]2)s1,Percent Effect,,-85.6%
Cl.Cl.c1csc(N2[C@H](Cn3cncn3)C[C@@H]3CNCC[C@@H]32)n1,Percent Effect,,-62.09%
Cc1ccsc1CN(CCN(C)C)C(=O)c1ccccc1C#N,Percent Effect,,59.93%
O=C(O)C(F)(F)F.O=C(O)C(F)(F)F.c1cncc(C2COC3(CCN(Cc4nccs4)CC3)C2)c1 (stereo not given),Percent Effect,,-1.865%
COc1nccc(N2CC[C@@H](N3CCCCCC3)[C@H](O)C2)c1C#N,Percent Effect,,51.1%
Cc1nc(C2CCNCC2)cc(N(C)CCc2cn[nH]c2)n1,Percent Effect,,-114.3%
CCC[C@@H]1CN(C(=O)c2ccccc2C(C)=O)C[C@H]1N(C)C,Percent Effect,,-122.5%
COCCN(CCOC)Cc1c(C)nc2ccccc2c1O,Percent Effect,,-60.42%
N[C@@H]1CC[C@@H](Nc2nccc(CCC(F)(F)F)n2)C1,Percent Effect,,-7.999%
CCCc1nc2c(c(C)c(C)n2Cc2cccnc2)c(N)c1CC,Percent Effect,,64.11%
CC(C)Oc1ncnc2c1CCN(Cc1ccc(F)cc1)CC2.O=C(O)C(F)(F)F,Percent Effect,,69.87%
CC(C(=O)N1CCc2sccc2C1)N1CCC(N2CCCC2)CC1 (stereo not given),Percent Effect,,51.04%
COc1cc(F)ccc1C(C(=O)O)N(C)CCN1CCCC1 (stereo not given),Percent Effect,,71.25%
Cc1ccccc1CS(=O)(=O)CC(=O)N(C)Cc1cccc(F)c1,Percent Effect,,-13.79%
COCCN1C(=O)CC(c2cccnc2)C12CCN(C(=O)C1CC1)CC2.O=C(O)C(F)(F)F (stereo not given),Percent Effect,,-113.7%
N[C@H]1CN(S(=O)(=O)c2ccccc2)C[C@@H]1C1CC1,Percent Effect,,-1.115%
O=C(c1cccc2ncccc12)N1CCC(Nc2cccnn2)CC1,Percent Effect,,-119.6%
CCC(CC)CN1CCN(CC(=O)Nc2cccc3nsnc23)CC1,Percent Effect,,-38.36%
Cc1ccc(NC(C(N)=O)c2ccc(F)cc2)cc1 (stereo not given),Percent Effect,,-42.35%
CN(Cc1cccnc1)[C@@H]1CN(Cc2ccccn2)[C@@H]2CCCO[C@H]12,Percent Effect,,50.75%
Cl.c1cc(CNCc2ccnc(N3CCOCC3)c2)c2c(c1)OCO2,Percent Effect,,-34.78%
c1ccc(CN2CCC3(COCc4cnc(NCC5CC5)nc43)C2)cc1 (stereo not given),Percent Effect,,50.22%
O=C1CN(S(=O)(=O)CC(F)(F)F)CC(O)CN1CCCc1ccccc1 (stereo not given),Percent Effect,,-64.11%
Cc1ccnc(N2CCC(OCCN3CCCCC3)C2)n1 (stereo not given),Percent Effect,,-84.22%
C[C@@H]1CN(C(=O)c2cccc(F)c2)C[C@]12CCN(c1ccsc1)C2=O,Percent Effect,,-98.41%
N#CCCN(C(=O)CN1CCCC1c1ccccc1Cl)c1ccccc1 (stereo not given),Percent Effect,,38.72%
CCOCC1CN(Cc2ccc(OC)cc2)Cc2nn(CC3CC3)cc21.O=C(O)C(F)(F)F (stereo not given),Percent Effect,,-47.96%
O=C(O)Cc1cnc(-c2c(Cl)cccc2Cl)s1,Percent Effect,,-103%
CN1CC2(CCN(C(=O)C3CCC3)CC2)COc2ccccc2S1(=O)=O,Percent Effect,,-31.54%
Cn1cc(CN(C(=O)c2ccc3ncsc3c2)C2CC2)cn1,Percent Effect,,-137%
Cc1ccc(NC(=O)NCCc2cnn(C)c2)c(N(C)C)n1,Percent Effect,,-69.56%
O=C(NCCN1CCC(c2cccs2)CC1)Nc1cccs1,Percent Effect,,62.79%
CCCn1ncc(C(=O)N2CCN(C3CCCC3)CC2)c1C,Percent Effect,,-11.79%
O=C(O)C1(O)CCN(c2ccc3cccc(Cl)c3n2)CC1,Percent Effect,,-181.1%
CCCN(CCn1c(=O)oc2ccccc21)CC1CC1,Percent Effect,,13.79%
COc1cccc([C@@H]2CCN(Cc3c[nH]c(C)n3)C[C@H]2O)c1,Percent Effect,,-37.12%
CC(C)Oc1cccc(C(O)CNC(=O)NCc2cccs2)c1 (stereo not given),Percent Effect,,-103.2%
O=C(O)C(F)(F)F.O=C([C@H]1C[C@H]2OCC[C@H]2N(Cc2ccoc2)C1)N1CCCCO1,Percent Effect,,-83.93%
Cc1cc(CN2CCC(CNS(=O)(=O)c3c(C)noc3C)CC2)c(C)o1,Percent Effect,,26.64%
COCCNS(=O)(=O)c1cccc2c1CN(C(=O)c1cc(C)on1)CC2,Percent Effect,,-82.56%
CN1CCN(Cc2nnc(C3CCN(C(CO)CO)CC3)n2C)CC1,Percent Effect,,-107%
Cn1cc(CNCC(c2ccc(Cl)cc2)n2cccn2)cn1 (stereo not given),Percent Effect,,16.07%
Cc1nn(C)c(C)c1C1CCCN1CCCc1nc2ccccc2o1 (stereo not given),Percent Effect,,18.49%
CCCc1nc(CN2CCCC2Cn2cncn2)no1 (stereo not given),Percent Effect,,-44.73%
c1ccc(CNc2ncc(CN3CCCN4CCC[C@H]4C3)cn2)cc1,Percent Effect,,-75.33%
N[C@H]1CC[C@@H](Nc2nccc(CCC(F)(F)F)n2)CC1,Percent Effect,,50.03%
c1coc(-c2nnc(CN(Cc3cccs3)CC3CCCO3)o2)c1 (stereo not given),Percent Effect,,-56.15%
OCC1(O)CCN(Cc2ccc(C3CCCCO3)o2)CC1 (stereo not given),Percent Effect,,-16.13%
CCc1ncc(CN2CCC(CCc3ccccc3)CC2)cn1,Percent Effect,,5.724%
Cc1ccccc1N1CC2(CCN(S(=O)(=O)C3CC3)C2)CC1=O (stereo not given),Percent Effect,,-190.8%
COc1ccc(NCC(=O)NCC(=O)N2CCCC2)c(C(F)(F)F)c1,Percent Effect,,-93.16%
O=C(C1CCOC1)N1CCN(Cc2ccncc2)c2ncccc2C1 (stereo not given),Percent Effect,,-72.96%
Cc1noc(C)c1C(=O)N1CCC2(CC(N(C)c3ccncn3)C2)C1 (stereo not given),Percent Effect,,-76.24%
CCn1cc(CN2CCCN(C3Cc4ccccc4C3)CC2)cn1,Percent Effect,,8.565%
O=C(Nc1ccccn1)C1CCN(Cc2cc3c(cc2O)OCO3)CC1,Percent Effect,,-119.6%
CC(=O)N1[C@H](CN(C)C)C[C@@H]2CN(C(=O)c3cccc(F)c3)CC[C@@H]21.O=C(O)C(F)(F)F,Percent Effect,,-121.5%
Cc1n[nH]c(C)c1CNc1nc(-c2ccco2)nc2c1CCNCC2,Percent Effect,,17%
Cc1nn(Cc2ccc(C(=O)NCCCN3CCCC3=O)o2)c(C)c1Br,Percent Effect,,-82.86%
Cc1ccc(C(=O)N2CC(Oc3ccccc3C)C2)s1,Percent Effect,,-70.19%
Cn1cc(C(=O)CC2CCCN2C(=O)c2c[nH]c3ccccc23)cn1 (stereo not given),Percent Effect,,4.786%
CC(C)NC(=O)[C@@H]1C[C@H]2NCC[C@H]2O1.Cl,Percent Effect,,-114.2%
C=C(C)CSc1nnc(CCNC(=O)OC(C)(C)C)o1,Percent Effect,,-85.15%
CC(C)Nc1nc(N2CCCC2)nc2c1CN(S(C)(=O)=O)CC2,Percent Effect,,50.55%
Cn1cc(C(=O)N2CCCC(CN3CCCC3=O)C2)cn1 (stereo not given),Percent Effect,,-14.99%
CN1CCN(C[C@H]2CC[C@@H](Cc3ccc(CN4CCCC4)cc3)O2)CC1,Percent Effect,,35.77%
CN(C)c1ncccc1CNCc1ccc(N2CCOCC2)cc1,Percent Effect,,-64.22%
CCc1nc(C)c(CC(=O)N2CCC3(CC2)OCCCC3OC)c(=O)[nH]1 (stereo not given),Percent Effect,,-118.2%
O=C(O)CC1COCCN1Cc1ccccc1-c1ccccc1 (stereo not given),Percent Effect,,-118%
c1ccc(-c2cc(CN3CCCCCC3c3ccco3)on2)nc1 (stereo not given),Percent Effect,,-88.84%
COCCC(=O)N1CCC2(CN(Cc3cccc(Cl)c3)C2)C1,Percent Effect,,-141.8%
CCC[C@H]1CN(c2nc(CO)cs2)C[C@@H]1NC(=O)C1(COC)CC1,Percent Effect,,71.28%
CC1CCN(C(=O)c2cnc3cc(C(=O)N(C)C)n(C)c3c2)CC1,Percent Effect,,-87.49%
O=C(CCNCc1cccc(O)c1)N1CCc2sccc2C1,Percent Effect,,50.25%
COCCNC(=O)C1CN(C(N)=O)Cc2ccnn2C1 (stereo not given),Percent Effect,,-83.21%
Fc1ccccc1Sc1ccccc1CNC1=NCCN1.I,Percent Effect,,76.79%
O=C(CCN1CCCCCC1c1ccco1)N1CCOCC1 (stereo not given),Percent Effect,,-45.72%
CCCC(C)NCc1cccnc1N1CCN(c2ccccn2)CC1 (stereo not given),Percent Effect,,51.12%
COc1cc(CNC(C)Cn2cccn2)cc2c1OCO2.Cl (stereo not given),Percent Effect,,-35.84%
Cc1ccc(C)c(OC2CCN(C(=O)NCC(=O)N3CCCC3)CC2)c1,Percent Effect,,-83.87%
